Screening data deposited in PubChem by several laboratories.
This is one part of a sample in which hits are shown more often than they occur.
PDI inh – inhibitors of human PDI, primary screen, biochemical, turbidity, single point, plate reader. Protein disulfide-isomerase (Homo sapiens), P07237. 350,000 tested, 0.052% active. PDI insulin aggregation turbidity, A650, 90 min. inhibition, % at 10 µM. AID 588391, 2011;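 active = mean inhibition across replicates of 30% or more, whatever share of single replicates reach that level; inconclusive = mean inhibition below 30% while every single replicate reaches 30%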
ALR H2O2 inh – inhibitors of human ALR sulfhydryl oxidase, primary screen, biochemical, H2O2 detection, HRP-luminol luminescence, single point; FAD-linked sulfhydryl oxidase ALR (Homo sapiens), P55789; purified ALR, DTT oxidation; inhibition, % (test concentration not listed); 290,000 tested, 3.8% active; AID 485317, 2010;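 active = mean replicate inhibition above about 79%, with every replicate also reaching it, limit read from the data; inconclusive = only one of the two criteria met; inactive = mean below limit and not every replicate reaching it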
PglD DTNB – C. jejuni PglD acetyltransferase inhibitors, primary screen, biochemical, DTNB colorimetric, single point; 360,000 tested, 0.098% active; purified PglD enzyme, DTNB colorimetric CoA detection; inhibition, % at 12.5 µM; UDP-N-acetylbacillosamine N-acetyltransferase PglD (Campylobacter jejuni); in the data active = inhibition above about 16%, passing the limit was not always enough; inconclusive = no clear call, values can overlap the other calls
NRP1-CendR mod – modulators of CendR peptide binding to NRP-1, primary screen, biochemical, fluorescence polarization, uHTS | 360,000 tested, 0.85% active | inhibition, % at 25 µM | AID 602438, 2012 | Neuropilin-1 (Homo sapiens), O14786 | FAM-RPARPAR peptide binding to NRP-1;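 active = inhibition or corrected inhibition above about 18%, plus a signal ratio from 0.5 to 1.5, limit read from the data, passing the limit was not always enough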
ERp5 block – inhibitors of ERp5-driven insulin aggregation, primary screen, biochemical, turbidity, absorbance 650 nm, single point; Protein disulfide-isomerase A6 (Homo sapiens), Q15084; 90 min; AID 651711, 2012; inhibition, % at 9.99 µM; 350,000 tested, 0.05% active;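 active = mean replicate inhibition above about 25%, with every replicate also reaching it, limit read from the data, passing the limit was not always enough; inconclusive = only one of those two criteria met; inactive = neither criterion met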
Target sequence (Q15084 whole entry, looked up): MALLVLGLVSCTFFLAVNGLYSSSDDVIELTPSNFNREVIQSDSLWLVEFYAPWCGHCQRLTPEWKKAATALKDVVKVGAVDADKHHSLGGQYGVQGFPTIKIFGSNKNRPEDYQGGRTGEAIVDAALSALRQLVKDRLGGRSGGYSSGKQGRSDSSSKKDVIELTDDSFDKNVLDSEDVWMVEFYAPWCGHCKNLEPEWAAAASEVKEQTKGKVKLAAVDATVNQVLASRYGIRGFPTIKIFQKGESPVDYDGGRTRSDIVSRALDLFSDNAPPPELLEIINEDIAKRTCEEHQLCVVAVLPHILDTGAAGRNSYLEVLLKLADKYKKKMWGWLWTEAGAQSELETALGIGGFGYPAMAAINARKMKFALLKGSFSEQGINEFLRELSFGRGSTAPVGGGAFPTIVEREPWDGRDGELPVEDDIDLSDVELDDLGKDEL
ARNT-TACC3 inh – disruptors of ARNT/TACC3 protein interaction, primary screen, biochemical, AlphaScreen, single concentration; AlphaScreen His-ARNT PAS-B/GST-TACC3 binding, luminescence; TACC3 fragment carries E629A point mutation; inhibition, % at 9.99 µM; 390,000 tested, 0.66% active; AID 623870, 2012;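 active = mean inhibition of replicates at least 50% and at least half of replicates each reaching 50%; inconclusive = half or more replicates reach 50% but mean below 50%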;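 note: 0% = complete ARNT plus TACC3 wells and 100% = ARNT alone without TACC3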
Starred values were filed as active, the others as inactive; ? = inconclusive; · = no result given; ! = not confirmed by another sample.

SMILES	PDI inh	ALR H2O2 inh	PglD DTNB	NRP1-CendR mod	ERp5 block	ARNT-TACC3 inh
COc1ccc(CCNC(=O)CSc2nc(O)cc(=O)[nH]2)cc1OC	4	95*	-5	4	3	-2
Cc1c(O)c(CN(C)C)cc2c1oc(=O)c1ccccc12	18	97*	5	-4	-7	0
CC(=O)SC1CC(=O)N(c2ccc(C(C)(C)C)cc2)C1=O (stereo unspecified)	9	98*	3	5	-10	-3
Cc1ccc(-c2ccccc2NC(=O)CS(=O)CC(=O)Nc2ccc(C)c(Cl)c2)o1 (stereo unspecified)	-11	99*	1	13	6	18
O=C(c1ccccc1Br)N1CCc2c([nH]c3ccccc23)C1	1	83*	3	0	1	1
C/C(=N\NC(=O)c1ccccn1)c1ccc(Cl)cc1	18	-5	-5	-5	3	·
O=C(CCCn1c(=S)[nH]c2ccsc2c1=O)Nc1ccc2c(c1)OCO2	-4	5	1	-1	4	9
Cc1cc(NC(=O)CSc2ccc3nnc(-c4ccccn4)n3n2)no1	-5	-26	-2	-4	3	45
CCCNC(=O)[C@H]1[C@H](CO)[C@H]2Cn3c(ccc(-c4cccc(F)c4)c3=O)[C@H]2N1C(=O)CC	·	·	4	·	-5	-4
O=C1CSC(c2ccc3c(c2)OCO3)N1c1ccc(Oc2ccccc2)cc1 (stereo unspecified)	2	·	·	12	·	1
CC(=O)c1cccc(NC(=O)/C(=C\c2cccnc2)NC(=O)c2ccccc2)c1	19	-1	-10	6	2	-2
O=C(CSc1nc(-c2ccccc2)c(-c2ccccc2)[nH]1)NCCN1C(=O)CSC1=O	9	99*	·	1	·	-2
Cc1cccc(-n2c(Cc3ccccc3)n[nH]c2=S)c1	0	5	-1	-11	-4	-30
CCNCc1cc(Cl)c(OCc2ccccc2)c(OCC)c1	8	-1	·	3	4	-4
COc1ccccc1N1CCN(CCc2n[nH]c(=S)n2-c2ccccc2)CC1	2	97*	4	-15	·	-1
COCCN(C(=O)c1ccc(C)c(S(=O)(=O)N2CCOCC2)c1)c1c(N)n(CC(C)C)c(=O)[nH]c1=O	3	·	-3	29*	-1	0
O=C(C[C@@H]1C=C[C@H](NC(=O)C2CCC2)[C@@H](CO)O1)NCc1ccncc1	·	·	-3	·	-4	1
C[C@H]1CN([C@@H](C)CO)C(=O)c2cc(NC(=O)CCCN(C)C)ccc2O[C@H]1CN(C)S(=O)(=O)c1ccccc1	·	·	0	·	4	1
Clc1ccc(C2=CSC3=NCCN23)cc1Cl	-2	97*	1	10	·	-2
O=c1ccc(-c2ccc(S(=O)(=O)NCC3CCN(Cc4ccccc4F)CC3)s2)n[nH]1	2	-6	-4	14	1	50*
COc1ccc2c3c(n(C)c2c1)[C@H](CO)N(C(=O)Cc1ccccn1)CC31CCN(CC2CCCC2)CC1	·	·	·	·	-5	·
COc1cc2c(C#N)c(N3CCCC3)nc(N)c2c(N)n1	6	58	6	30*!	-6	34*!
C=CCc1c(C)nc(C)nc1N/N=C/c1ccc(N(C)C)cc1	8	99*	-1	0	·	-27
COCCNC(=S)NCc1ccc2[nH]c3c(c2c1)CCCC3	-3	94*	4	-5	0	6
CC(C)C(c1nnnn1C1CCCC1)N1c2ccccc2CC1C (stereo unspecified)	-16	99*	-1	16	·	-1
ClCc1csc(-c2ccc(Cl)cc2)n1	8	98*	12	-4	·	-25
CCOc1cc2c(C#N)c(N3CCCC3)nc(N)c2c(N)n1	-6	48	-8	4	-2	1
CO[C@H]1CN(C)C(=O)c2ccc(NS(=O)(=O)c3c(C)noc3C)cc2OC[C@@H](C)NC[C@@H]1C	·	·	0	·	5	-5
